From the supplement of paper PMC6555819 come the findings set out here.

Holding throughout (experiment): PBM binding z-score (relative to random genomic background probes); higher = stronger binding; sequences stand for … in GC…GCGATTGACAGCGTAGAATGAAGG
In experiment [1] the test system is PPARg:RXRa DBDmut IVT, anti-RXR (DBD mutation: RXRa K156A/R161A, NR concentration 270 nM, RXRa partner concentration 90 nM). The essentials: (§1)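 Custom Agilent 4×180K protein-binding microarrays carried double-stranded probes. Their 34-nt variable regions held direct-repeat seeds, single-nucleotide variants, half-site ablations and random human genomic background sequences. Arrays were incubated 1 h with ligand-free nuclear receptor dimers in PBS pH 7.4, 2% milk, 0.02% Triton X-100, 1 mM DTT, 0.2 mg/mL BSA and 0.4 mg/ml salmon testes DNA. Antibodies against each partner (one per run) detected binding, and scanned fluorescence was regression-normalized. Binding z-scores use random background probes as reference.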

Experiment [2] has as its system PPARg:RXRa IVT, anti-PPARg (NR concentration 270 nM, RXRa partner concentration 90 nM). The essentials:
as §1

Experiment [3] relates to PPARg DBDmut:RXRa IVT, anti-PPARg (DBD mutation: PPARg1 K132A/R137A, NR concentration 270 nM, RXRa partner concentration 90 nM). The method, boiled down:
as §1

Experiment [4] deals with PPARg DBDmut IVT, anti-PPARg (DBD mutation: PPARg1 K132A/R137A, NR concentration 270 nM). The essentials: as §1
The test system of experiment [5] is PPARg homodimer (NR concentration 180 nM). The method, boiled down: as §1
The test system of experiment [6] is PXR:RXRa (NR concentration 270 nM, RXRa partner concentration 90 nM). The essentials: as §1
In experiment [7] the test system is PXR homodimer (NR concentration 270 nM). The method, boiled down:
as §1

In experiment [8] the test system is RARa:RXR (NR concentration 270 nM, RXRa partner concentration 90 nM). The essentials:
as §1

Experiment [9] deals with RARa homodimer (NR concentration 270 nM). The method, boiled down: as §1
The subject of experiment [10] is RARb:RXRa (NR concentration 270 nM, RXRa partner concentration 90 nM). The essentials: as §1
The test system of experiment [11] is RARb homodimer (NR concentration 270 nM). The method, boiled down:
as §1

Experiment [12] deals with RARg:RXRa (NR concentration 270 nM, RXRa partner concentration 90 nM). The method, boiled down:
as §1

For experiment [13], the system named is RARg homodimer (NR concentration 270 nM). The method, boiled down:
as §1

The test system of experiment [14] is RXRa DBDmut IVT, anti-RXR (DBD mutation: RXRa K156A/R161A, NR concentration 90 nM). The method, boiled down: as §1
In experiment [15] the test system is RXRa homodimer (NR concentration 180 nM). The essentials: as §1
Experiment [16] has as its system THRa homodimer (NR concentration 90 nM). The method, boiled down:
as §1

The subject of experiment [17] is VDR homodimer (NR concentration 270 nM). The essentials:
as §1

In experiment [18] the test system is THRa:RXRa (NR concentration 90 nM, RXRa partner concentration 90 nM). The essentials: as §1
Experiment [19] deals with VDR:RXRa (NR concentration 270 nM, RXRa partner concentration 90 nM). The essentials: as §1

CCTTACGGGTCACTCAAGGTTATAGCATCGGAGT: the PBM binding z-score in experiment [1] is 2.86; in experiment [2], 3.83; in [3], 1.98; in experiment [4] it was 1.29; in experiment [5] it was 3.87; in experiment [6], 6.13. Also, the PBM binding z-score in [7] was found to be 1.3; in experiment [8], 4.95; in experiment [9] it was 0.631; in experiment [10], 4.07; in experiment [11], 3.55; in experiment [12], 4.9. The PBM binding z-score is 4.38 in experiment [13]; 2.01 in experiment [14]; 5.23 in experiment [15]; 1.01 in experiment [16]; 1.75 in [17].

With GCATATAGGTAATTCAAGGTGAAAGTCCGATTGT, the PBM binding z-score in experiment [1] is 3.96; in experiment [2], 3.53; in experiment [3], 0.595; in experiment [4] it was 0.845; in experiment [5] it was 0.811; in [6], 0.919. The PBM binding z-score in [7] came to 0.171; in experiment [8], 2.33; in [9] it was 0.378; in experiment [10] it was 0.678; in experiment [11], 0.847; in experiment [12], 0.546. In addition, the PBM binding z-score stood at 0.26 in experiment [13]; 0.583 in experiment [14]; 0.756 in experiment [15]; 1.67 in experiment [16]; 0.292 in experiment [17].

Take CCTAGTTGGTCAGGAAGTCACACACCGGATATGA: the PBM binding z-score in experiment [1] was 0.63; in [2], 0.621; in experiment [3], -0.0162; in experiment [4], 0.0813; in experiment [5] it was 1.03; in experiment [6], 0.246. Also, the PBM binding z-score worked out at 0.549 in experiment [7]; 0.014 in [8]; 1.63 in experiment [9]; 0.892 in [10]; 1 in experiment [11]; 0.765 in [12]. The PBM binding z-score in [13] was 0.857; in experiment [14] it was 0.171; in [15], 0.568; in experiment [18], 0.226; in experiment [16] it was 0.522; in experiment [17], 0.457.

As for ATCGAAAAGTCGAAGGTGAGTATACCCACCCGAA, the PBM binding z-score in experiment [1] was -0.679; in experiment [2] it was 0.2; in experiment [3], 0.0254; in experiment [4], 0.527; in experiment [5] it was 0.0253; in experiment [6] it was -0.258. Also, the PBM binding z-score in [7] was -0.0858; in [8], 0.357; in [9], 0.291; in [10], 0.417; in experiment [11], -0.251; in experiment [12], 0.436. For the same sequence, the PBM binding z-score was 0.586 in [13]; -0.665 in experiment [14]; 0.0744 in experiment [18]; -0.357 in [16]; -0.47 in [19]; -0.0912 in experiment [17].

For the sequence TAGCCTAGGTTATGCGGGCCAGTATAGTGTCGGC, the PBM binding z-score in [1] was 0.00744; in [2] it was 0.945; in experiment [3] it was -0.658; in experiment [4], -0.513; in experiment [5] it was -0.501; in experiment [6] it was -0.511. Besides, the PBM binding z-score in [7] was -0.854; in experiment [8] it was -0.208; in experiment [9], -1.25; in experiment [10], 0.558; in [11] it was 0.219; in [12], -0.108. Moreover, the PBM binding z-score in experiment [13] was 0.272; in experiment [14], -0.93; in experiment [15], 0.14; in experiment [16], -0.669; in experiment [17], -0.934.

Turning to CTTAGTTGGTCAGGAGGTCACACACCGGATATGA, the PBM binding z-score in experiment [1] turned out to be 3.35; in experiment [2] it was 4.3; in [3], 1.44; in [4], 1.09; in experiment [5], 3.81; in experiment [6], 4.37. Further, the PBM binding z-score was 1.79 in experiment [7]; 4.74 in [8]; 3.28 in experiment [9]; 3.83 in experiment [10]; 4.33 in [11]; 5.21 in [12]. Further, the PBM binding z-score in experiment [13] is 4.53; in [14], 1.06; in [15], 4.99; in experiment [18], 3.67; in [16], 2.65; in experiment [17] it was 2.74.

Consider CAAACTAGGTCAAAGGTCAAAGCCGAGCCAACCA, for which the PBM binding z-score in experiment [1] was found to be 8.36; in [2], 8.57; in [3] it was 2.64; in [4], 1.45; in [5], 4.45; in [6], 6.85. Further, the PBM binding z-score was determined as 1.41 in experiment [7]; 9.13 in experiment [8]; 2.5 in experiment [9]; 5.94 in experiment [10]; 5.47 in experiment [11]; 8.97 in experiment [12]. In addition, the PBM binding z-score in experiment [13] stood at 7.51; in [14], 2.57; in experiment [15], 10.7; in experiment [16] it was 1.74; in experiment [17], 2.99.

With ACTAGGTGGTCAGCTGAGGTCACACACAATTCGG, the PBM binding z-score was found to be 1.21 in [1]; 3.02 in experiment [2]; 0.296 in [3]; 0.306 in experiment [4]; 1.93 in experiment [5]; 5.62 in [6]. Also, the PBM binding z-score in experiment [7] amounted to 1.01; in experiment [8] it was 4.73; in [9], 0.58; in [10], 3.78; in [11] it was 4.47; in [12], 4.04. Besides, the PBM binding z-score in experiment [13] amounted to 4.46; in experiment [14], 0.949; in experiment [15], 4.06; in experiment [16], 5.08; in experiment [19] it was 4.54; in experiment [17], 2.8.
